Test results: PubChem BioAssay
For some of these results: Results with a measured potency or affinity are listed apart. Activity calls are given as the source filed them. Unless noted, the rule behind the calls is not given here.

Tests used:
[1] = antimalarial activity against Dd2 strain (AID 2302;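 active = growth inhibition above 50% at the single 2 µM test dose, taken to imply half-maximal potency below 2 µM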;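 note: 0% = DMSO untreated growth and 100% = chloroquine plus artemisinin killed control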); conditions: P. falciparum Dd2 in RBCs, LDH growth readout, 72 h; at 2 µM; active compounds read high
[2] = human hepatoma cell viability loss – ATP luminescence, cytotoxicity control for P. falciparum antimalarial project, primary screen (AID 2303;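 active = inhibition above 50%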;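 note: 0% = DMSO wells and 100% = digitonin-killed cells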); conditions: HepG2 viability, 24-48 h, at 10 µM, active compounds read high
[3] = biological target: L-lactate dehydrogenase (Plasmodium falciparum (isolate CDC / Honduras)) (UniProt Q27743); test: PfLDH activity inhibition – cell lysate, 3D7 strain, counter-screen for P. falciparum growth inhibition project (AID 2304);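 note: 0% = vehicle and 100% = reference inhibitor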; conditions: P. falciparum 3D7 crude extract, LDH APAD/NBT absorbance; at 2 µM; active compounds read high
Chain of L-lactate dehydrogenase (Plasmodium falciparum (isolate CDC / Honduras)) (Q27743 whole entry, looked up): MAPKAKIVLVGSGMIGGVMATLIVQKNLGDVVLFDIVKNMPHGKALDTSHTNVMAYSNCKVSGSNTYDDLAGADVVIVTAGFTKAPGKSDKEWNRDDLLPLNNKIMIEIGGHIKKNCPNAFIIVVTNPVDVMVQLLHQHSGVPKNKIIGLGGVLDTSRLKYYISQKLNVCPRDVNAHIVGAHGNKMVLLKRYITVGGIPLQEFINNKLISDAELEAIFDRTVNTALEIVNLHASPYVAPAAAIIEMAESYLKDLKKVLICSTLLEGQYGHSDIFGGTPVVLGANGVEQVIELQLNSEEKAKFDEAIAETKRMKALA

[4] = inhibition of 3D7 malaria parasite growth – strain 3D7 (AID 2306);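 note: 0% = DMSO wells and 100% = chloroquine plus artemisinin control wells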; conditions: P. falciparum 3D7 erythrocytic growth, LDH absorbance, 72 h; at 2 µM; active compounds read high
[5] = biological target: Calcium-dependent protein kinase 1 (Plasmodium falciparum (isolate 3D7)) (UniProt P62344); test: PfCDPK1 kinase inhibitors, biochemical, TCAMS library (AID 1159585; cut-off not given, nearly all actives have IC50 up to about 0.98 µM;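 note: inhibitors leave more ATP so luminescence rises with inhibition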); conditions: recombinant PfCDPK1, Kinase-Glo ATP depletion luminescence
Chain of Calcium-dependent protein kinase 1 (Plasmodium falciparum (isolate 3D7)) (P62344 whole entry, looked up): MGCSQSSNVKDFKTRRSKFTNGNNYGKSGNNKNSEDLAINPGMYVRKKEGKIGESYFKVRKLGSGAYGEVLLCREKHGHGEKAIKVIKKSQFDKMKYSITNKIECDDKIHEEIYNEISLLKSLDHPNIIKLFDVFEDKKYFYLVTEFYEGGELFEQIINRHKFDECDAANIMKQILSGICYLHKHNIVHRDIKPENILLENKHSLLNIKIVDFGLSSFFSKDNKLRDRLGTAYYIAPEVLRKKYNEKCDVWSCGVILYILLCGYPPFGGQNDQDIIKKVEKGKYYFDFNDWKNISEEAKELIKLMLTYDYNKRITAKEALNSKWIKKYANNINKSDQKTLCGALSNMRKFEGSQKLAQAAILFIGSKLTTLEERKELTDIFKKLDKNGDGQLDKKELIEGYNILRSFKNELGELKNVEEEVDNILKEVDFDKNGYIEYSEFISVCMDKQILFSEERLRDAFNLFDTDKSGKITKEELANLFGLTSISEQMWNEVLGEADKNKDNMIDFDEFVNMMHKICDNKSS

[6] = biological target: Plasmodium falciparum protein kinase 6 (PK6, PF3D7_1337100) (UniProt Q8IDW1); test: PfPK6 kinase inhibitors, biochemical, TCAMS library (AID 1159586); conditions: recombinant PfPK6, Kinase-Glo ATP depletion luminescence
Chain of Plasmodium falciparum protein kinase 6 (PK6, PF3D7_1337100) (Q8IDW1 1-305): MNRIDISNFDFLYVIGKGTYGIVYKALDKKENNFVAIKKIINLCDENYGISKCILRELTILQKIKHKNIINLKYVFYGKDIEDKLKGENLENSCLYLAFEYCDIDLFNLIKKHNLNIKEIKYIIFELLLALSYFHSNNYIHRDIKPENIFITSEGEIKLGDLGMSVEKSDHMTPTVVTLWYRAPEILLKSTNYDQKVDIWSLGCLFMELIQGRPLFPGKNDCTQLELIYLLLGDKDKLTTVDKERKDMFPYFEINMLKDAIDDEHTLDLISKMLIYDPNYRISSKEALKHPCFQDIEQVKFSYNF

[7] = biological target: Protein kinase 7 (PK7), Plasmodium falciparum 3D7 (PF3D7_0213400) (UniProt Q7YTF7); test: inhibition of Plasmodium PK7 catalytic activity – biochemical, TCAMS antimalarial set, Kinase-Glo luminescence (AID 1159587); conditions: recombinant PfPK7, Kinase-Glo ATP depletion luminescence
Chain of Protein kinase 7 (PK7), Plasmodium falciparum 3D7 (PF3D7_0213400) (Q7YTF7 1-343): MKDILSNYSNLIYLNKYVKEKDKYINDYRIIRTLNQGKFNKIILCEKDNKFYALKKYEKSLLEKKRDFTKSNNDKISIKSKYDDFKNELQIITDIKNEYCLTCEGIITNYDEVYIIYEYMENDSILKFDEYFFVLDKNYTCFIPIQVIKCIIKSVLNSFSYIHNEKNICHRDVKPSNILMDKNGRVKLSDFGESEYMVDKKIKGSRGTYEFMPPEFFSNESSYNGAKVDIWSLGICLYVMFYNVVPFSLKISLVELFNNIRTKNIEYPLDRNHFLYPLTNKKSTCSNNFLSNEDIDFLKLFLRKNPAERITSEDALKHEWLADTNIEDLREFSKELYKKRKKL

[8] = biological target: Calcium-dependent protein kinase 4 (Plasmodium falciparum (isolate 3D7)) (UniProt Q8IBS5); test: PfCDPK4 kinase inhibitors, biochemical, TCAMS library (AID 1159588; cut-off not given, nearly all actives have IC50 up to about 0.91 µM); conditions: recombinant PfCDPK4, Kinase-Glo ATP depletion luminescence
Chain of Calcium-dependent protein kinase 4 (Plasmodium falciparum (isolate 3D7)) (Q8IBS5 whole entry, looked up): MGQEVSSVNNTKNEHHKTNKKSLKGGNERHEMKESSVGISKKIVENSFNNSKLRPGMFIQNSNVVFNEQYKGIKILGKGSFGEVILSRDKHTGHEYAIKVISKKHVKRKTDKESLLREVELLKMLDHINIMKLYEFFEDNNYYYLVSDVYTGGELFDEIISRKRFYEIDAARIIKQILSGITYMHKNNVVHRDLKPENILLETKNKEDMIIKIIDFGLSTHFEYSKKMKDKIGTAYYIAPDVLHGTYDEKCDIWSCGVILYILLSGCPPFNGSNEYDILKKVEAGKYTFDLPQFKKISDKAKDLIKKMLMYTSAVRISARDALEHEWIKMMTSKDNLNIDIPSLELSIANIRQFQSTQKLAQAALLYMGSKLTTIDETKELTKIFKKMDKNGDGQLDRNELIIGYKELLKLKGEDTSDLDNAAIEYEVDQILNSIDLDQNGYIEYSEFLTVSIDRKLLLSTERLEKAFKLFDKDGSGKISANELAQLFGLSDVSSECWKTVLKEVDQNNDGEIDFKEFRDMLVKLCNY

Cc1cccc2[nH]c(-c3ccc(-c4ccc(NC(=O)C(C)CN(C)C)cc4)s3)nc12 (stereo not drawn)
active: growth inhibition [1] 98% | growth inhibition [4] 100%
inactive: inhibition [2] 23% | inhibition [3] 0% | outcome [5] | outcome [6] | outcome [7] | outcome [8]

CC1(C)N=C(N)N=C(N)N1OCc1ccc2c(c1)OCO2
inactive: inhibition [3] -3% | outcome [5] | outcome [6] | outcome [7] | outcome [8]
active: growth inhibition [1] 86% | inhibition [2] 66% | growth inhibition [4] 93%

O=C(NC(=S)Nc1cc(C(F)(F)F)cc(C(F)(F)F)c1)c1ccc(Cl)cc1
inactive: inhibition [2] 31% | inhibition [3] 0% | outcome [5] | outcome [6] | outcome [7] | outcome [8]
active: growth inhibition [1] 99% | growth inhibition [4] 96%

NC(=O)c1ccc(C(=O)Nc2cccc(-c3csc(-c4nc5ccccc5[nH]4)c3)c2)cc1
active: growth inhibition [4] 100%
inactive: growth inhibition [1] 35% | inhibition [2] 14% | inhibition [3] -4% | outcome [5] | outcome [6] | outcome [7] | outcome [8]

CC(C)CC1c2[nH]c3ccccc3c(=O)c2CN1C(=O)OC(C)(C)C (stereo not drawn)
inactive: inhibition [2] 2% | inhibition [3] -4% | outcome [5] | outcome [6] | outcome [7] | outcome [8]
active: growth inhibition [1] 96% | growth inhibition [4] 97%

Cc1nc(N)nc(N)c1CCCOc1ccccc1Cl
active: growth inhibition [4] 98%
inactive: growth inhibition [1] 5% | inhibition [2] 40% | inhibition [3] -1% | outcome [5] | outcome [6] | outcome [7] | outcome [8]

CCN(CC)CCN(Cc1ccc(-c2ccc(C(F)(F)F)cc2)cc1)C(=O)Cn1c(CCc2cccc(F)c2F)nc(=O)c2cc(F)ccc21
inactive: growth inhibition [1] 45% | inhibition [2] 15% | inhibition [3] 0% | outcome [5] | outcome [6] | outcome [7] | outcome [8]
active: growth inhibition [4] 98%

CC(C)(C)CC(=O)Nc1ccc(Nc2cc(-c3ccncc3)cc3ncc(C(N)=O)cc23)cc1
inactive: inhibition [2] 5% | inhibition [3] 7% | outcome [5] | outcome [6] | outcome [7] | outcome [8]
active: growth inhibition [1] 85% | growth inhibition [4] 97%

CC(Cc1ccc(OCCN2CCN(c3cccc(Cl)c3)CC2)cc1)NCC(O)c1cccc(C(F)(F)F)c1 (stereo not drawn)
inactive: inhibition [3] -1% | outcome [5] | outcome [6] | outcome [7] | outcome [8]
active: growth inhibition [1] 98% | inhibition [2] 100% | growth inhibition [4] 99%

CN1CCN(c2ccc3nc(-c4ccc5nc(-c6ccc(O)cc6)[nH]c5c4)[nH]c3c2)CC1
inactive: inhibition [2] -11% | inhibition [3] 3% | outcome [5] | outcome [6] | outcome [7] | outcome [8]
active: growth inhibition [1] 100% | growth inhibition [4] 99%

CC(C)[C@H](NC(=O)c1c(CN2CCC(N3CCCCC3)CC2)c(-c2ccccc2)nc2cc(O)ccc12)c1ccccc1
active: growth inhibition [1] 73% | growth inhibition [4] 100%
inactive: inhibition [2] 10% | inhibition [3] 4% | outcome [5] | outcome [6] | outcome [7] | outcome [8]

COc1ccc(O)c(C(=O)c2cc(C(=O)NCCc3ccccc3)c(=O)n(CCc3ccccc3)c2)c1
active: growth inhibition [4] 97%
inactive: growth inhibition [1] 18% | inhibition [2] 11% | inhibition [3] -2% | outcome [5] | outcome [6] | outcome [7] | outcome [8]

FC(F)(F)c1ccc2nc(-c3ccc(-c4ccc(CNCc5cnn(-c6ccccc6)n5)cc4)cc3)[nH]c2c1
active: growth inhibition [1] 76% | growth inhibition [4] 100%
inactive: inhibition [2] 35% | inhibition [3] -1% | outcome [5] | outcome [6] | outcome [7] | outcome [8]

CC(=O)c1ccc2c(c1)[C@H](NC(=O)c1cccc(Cl)c1Cl)[C@@H](CO)C(C)(C)O2
active: growth inhibition [4] 99%
inactive: growth inhibition [1] 44% | inhibition [2] 5% | inhibition [3] 4% | outcome [5] | outcome [6] | outcome [7] | outcome [8]

COc1ccc2nc3cc(Cl)ccc3c(NCc3ccccc3)c2c1
active: growth inhibition [1] 50% | growth inhibition [4] 101%
inactive: inhibition [2] 8% | inhibition [3] 5% | outcome [5] | outcome [6] | outcome [7] | outcome [8]

COc1ccc2nccc(NCC3(O)CCN(CC(O)c4ccc5c(c4)NC(=O)CS5)CC3)c2n1 (stereo not drawn)
active: growth inhibition [4] 100%
inactive: growth inhibition [1] 3% | inhibition [2] 3% | inhibition [3] 2% | outcome [5] | outcome [6] | outcome [7] | outcome [8]

O=C(/C=C/c1ccc(Cl)c(Cl)c1)NCCCCCN1CCCC(C(=O)Nc2cccc(Cl)c2)C1 (stereo not drawn)
inactive: growth inhibition [1] 2% | inhibition [2] 41% | inhibition [3] -2% | outcome [5] | outcome [6] | outcome [7] | outcome [8]
active: growth inhibition [4] 99%

CC1(C)N=C(N)N=C(N)N1OCC=Cc1ccccc1
inactive: inhibition [3] -3% | outcome [5] | outcome [6] | outcome [7] | outcome [8]
active: growth inhibition [1] 96% | inhibition [2] 62% | growth inhibition [4] 94%

Cc1c(CNCCCNc2nc3cscc3[nH]2)sc(C(F)F)c1Br
inactive: growth inhibition [1] 11% | inhibition [2] 1% | inhibition [3] 1% | outcome [5] | outcome [6] | outcome [7] | outcome [8]
active: growth inhibition [4] 99%

Cc1ccc(C(=O)Nc2ccc(Nc3ccnc4cc(-c5ccccn5)ccc34)cc2O)cc1
active: growth inhibition [1] 100% | inhibition [2] 100% | growth inhibition [4] 100%
inactive: inhibition [3] 2% | outcome [5] | outcome [6] | outcome [7] | outcome [8]

COc1ccc2nccc([C@@H](O)CN3CCC(NCc4nc5ccccc5[nH]4)CC3)c2c1
active: growth inhibition [4] 92%
inactive: growth inhibition [1] 2% | inhibition [2] 41% | inhibition [3] 4% | outcome [5] | outcome [6] | outcome [7] | outcome [8]

FC(F)(F)c1ccc2nccc(NN=Cc3cccc(Cl)c3)c2c1
active: growth inhibition [4] 97%
inactive: growth inhibition [1] 2% | inhibition [2] -3% | inhibition [3] -8% | outcome [5] | outcome [6] | outcome [7] | outcome [8]

O=C(NC1CCN(CCCOc2ccnc3cc(Cl)ccc23)C1)c1ccc(Br)cc1 (stereo not drawn)
inactive: inhibition [2] 21% | inhibition [3] 2% | outcome [5] | outcome [6] | outcome [7] | outcome [8]
active: growth inhibition [1] 87% | growth inhibition [4] 86%

O=C(Nc1cccc([N+](=O)[O-])c1)Nc1cccc(C(F)(F)F)c1
inactive: inhibition [2] 0% | inhibition [3] -8% | outcome [5] | outcome [6] | outcome [7] | outcome [8]
active: growth inhibition [1] 81% | growth inhibition [4] 92%

CCOc1ccc(C(C)NC(=O)c2ccc(OC)c(Br)c2)cc1OCC (stereo not drawn)
inactive: inhibition [2] 9% | inhibition [3] 2% | outcome [5] | outcome [6] | outcome [7] | outcome [8]
active: growth inhibition [1] 100% | growth inhibition [4] 100%

O=S(=O)(NCCN1CCCC1)c1ccc(-c2ccc(CNCc3ccsc3)cc2)cc1F
active: growth inhibition [4] 96%
inactive: growth inhibition [1] 40% | inhibition [2] 27% | inhibition [3] 0% | outcome [5] | outcome [6] | outcome [7] | outcome [8]

Cc1cccc2[nH]c(-c3ccc(-c4ccc(CN5CCCCC5)cc4)s3)nc12
active: growth inhibition [1] 87% | growth inhibition [4] 99%
inactive: inhibition [2] 16% | inhibition [3] -2% | outcome [5] | outcome [6] | outcome [7] | outcome [8]

COc1ccc(CNCc2cccc(-c3ccc(-c4nc5ccccc5[nH]4)s3)c2)cc1
inactive: inhibition [2] 14% | inhibition [3] 0% | outcome [5] | outcome [6] | outcome [7] | outcome [8]
active: growth inhibition [1] 52% | growth inhibition [4] 90%

CC1CCCN(S(=O)(=O)c2ccc(NC(=O)c3cc(-c4ccccc4O)n[nH]3)cc2)C1 (stereo not drawn)
inactive: growth inhibition [1] 49% | inhibition [2] 12% | inhibition [3] 3% | outcome [5] | outcome [6] | outcome [7] | outcome [8]
active: growth inhibition [4] 93%

CN(C)C(CNC(=O)c1cc(-c2ccncc2)c(-c2ccc(NC(=O)Nc3cccc(Cl)c3)cc2)o1)c1ccccc1 (stereo not drawn)
inactive: inhibition [2] 12% | inhibition [3] -1% | outcome [5] | outcome [6] | outcome [7] | outcome [8]
active: growth inhibition [1] 100% | growth inhibition [4] 101%

CCOc1c(CNCCCNc2cc(=O)c3ccccc3[nH]2)cc(I)cc1C(C)(C)C
active: growth inhibition [1] 89% | growth inhibition [4] 102%
inactive: inhibition [2] 17% | inhibition [3] -4% | outcome [5] | outcome [6] | outcome [7] | outcome [8]

O=C(Nc1ccccc1)Nc1ccc(-n2ccc(C(F)(F)F)n2)cc1
active: growth inhibition [1] 85% | growth inhibition [4] 95%
inactive: inhibition [2] 15% | inhibition [3] -5% | outcome [5] | outcome [6] | outcome [7] | outcome [8]

CCN(CCCN1CCCCC1)c1cc(C)nc(Nc2cccc(C(F)(F)F)c2C)n1
active: inhibition [2] 57% | growth inhibition [4] 99%
inactive: growth inhibition [1] 37% | inhibition [3] -2% | outcome [5] | outcome [6] | outcome [7] | outcome [8]

CCC(Cc1ccccc1)c1cc(O)c(Cc2ccc(-c3ccccc3)cc2)c(=O)o1 (stereo not drawn)
active: growth inhibition [4] 89%
inactive: growth inhibition [1] -3% | inhibition [2] 3% | inhibition [3] -1% | outcome [5] | outcome [6] | outcome [7] | outcome [8]

O=C(NC1CCCc2ccccc21)[C@@H]1CCCN1C(=O)c1ccc(O)c(-c2cccc([N+](=O)[O-])c2)c1 (stereo partly drawn)
inactive: inhibition [2] -5% | inhibition [3] 5% | outcome [5] | outcome [6] | outcome [7] | outcome [8]
active: growth inhibition [1] 99% | growth inhibition [4] 99%

O=C(O)c1ccc(OCOCOc2ccc(C(=O)O)c(O)c2)cc1O
inactive: growth inhibition [1] 0% | inhibition [2] -2% | inhibition [3] 6% | outcome [5] | outcome [6] | outcome [7] | outcome [8]
active: growth inhibition [4] 99%

O=C(NCCCCN1CCN(c2cccc3c2OCCO3)CC1)c1ccc(NC(=O)c2cc(Cl)cc(Cl)c2)cc1
inactive: inhibition [2] 21% | inhibition [3] -3% | outcome [5] | outcome [6] | outcome [7] | outcome [8]
active: growth inhibition [1] 89% | growth inhibition [4] 101%

COc1ccc2ncc(C#N)c(CCN3CCC(NCc4ccc5c(c4)NC(=O)CO5)CC3)c2c1
active: growth inhibition [4] 99%
inactive: growth inhibition [1] 43% | inhibition [2] 25% | inhibition [3] -3% | outcome [5] | outcome [6] | outcome [7] | outcome [8]

COc1cc2nc(NCCc3cccc(Cl)c3)nc(NCc3ccccc3)c2cc1OC
active: growth inhibition [1] 101% | inhibition [2] 97% | growth inhibition [4] 101%
inactive: inhibition [3] 0% | outcome [5] | outcome [6] | outcome [7] | outcome [8]

Cc1c(Cl)cccc1S(=O)(=O)Nc1ccc(CCN2CCC(N)CC2)cc1
active: growth inhibition [4] 90%
inactive: growth inhibition [1] 4% | inhibition [2] 23% | inhibition [3] 0% | outcome [5] | outcome [6] | outcome [7] | outcome [8]

FC(F)(F)c1cccc(Nc2nc(-n3ccnc3)nc(-n3ccnc3)n2)c1
active: growth inhibition [4] 97%
inactive: growth inhibition [1] 9% | inhibition [2] 5% | inhibition [3] 1% | outcome [5] | outcome [6] | outcome [7] | outcome [8]
